AmpC detergent: qHTS Inhibitors of AmpC Beta-Lactamase (assay with detergent); AmpC hydrolysis of nitrocefin, absorbance 480 nm, 0.01% Triton; AID 485294, 2010; P00811; Potency, µM (doses to about 114 µM), for the others: at the highest dose activity change, negative = inhibition, hits mostly inhibitors; 370,000 tested, 0.041% active;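 also: potency is read from the fitted curve at half-maximal effect; 0% = no-compound wells and -100% = no-enzyme wells; nearly all actives have a fitted effect of over 25% in size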
Target sequence (P00811 whole entry, looked up): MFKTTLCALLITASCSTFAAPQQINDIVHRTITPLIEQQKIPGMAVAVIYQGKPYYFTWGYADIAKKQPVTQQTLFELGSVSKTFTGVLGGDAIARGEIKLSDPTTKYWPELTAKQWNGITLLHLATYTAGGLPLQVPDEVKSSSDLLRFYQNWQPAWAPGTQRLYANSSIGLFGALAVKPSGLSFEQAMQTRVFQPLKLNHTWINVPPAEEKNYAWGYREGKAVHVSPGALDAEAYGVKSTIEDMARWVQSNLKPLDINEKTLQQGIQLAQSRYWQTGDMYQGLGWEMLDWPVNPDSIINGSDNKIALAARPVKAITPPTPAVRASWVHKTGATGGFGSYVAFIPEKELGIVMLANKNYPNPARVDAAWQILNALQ
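20 mM phosphate pH 7.0 + 0.01% (detergent screen) or 0.0001% Triton X-100; 5.3 nM AmpC reagent; cpd preinc 15 min RT; nitrocefin (800 uM stock) to start; A480 q20 s × 4 min; Activity was normalised to no-enzyme and no-compound control wells.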
Shiga inhibitor: A qHTS for Small Molecule Inhibitors of Shiga Toxin; Vero cells, Shiga toxin protein synthesis inhibition reporter; AID 2315, 2010; inhibition, % at 38.7 µM; 290,000 tested, 9.2% active; in the data active = inhibition mostly above about 28%, no sharp cut-off; inactive = mostly below about 43%; also: 0% is about no effect
CHX counter: Cycloheximide Counterscreen for Small Molecule Inhibitors of Shiga Toxin; 300,000 tested, 12% active; max response, %; AID 2314, 2010; cell reporter, cycloheximide protein synthesis inhibition counterscreen; in the data active = max response mostly above about 13%, no sharp cut-off; inactive = mostly below about 14%; also: read at 38.3 µM for the half of the compounds with a filed dose; 0% is about no effect
NS1 inh: qHTS Assay for Inhibitors of Influenza NS1 Protein Function | 270,000 tested, 0.4% active | AID 2326, 2010 | Potency, µM (top dose mostly 46.1 µM), for inactives: top-dose activity, positive = more growth; calls by dose curve; also: potency is read from the fitted curve at half-maximal effect; actives are rising curves; nearly all actives have a fitted effect of over 50% in size
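S. cerevisiae expressing influenza A NS1, grown in glucose, washed, then diluted 1:100 into pH 6.0 -URA galactose medium with 23 nl compound. Growth recovery read as OD600; NS1-free strain serves as control.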
AmpC no deterg: qHTS Inhibitors of AmpC Beta-Lactamase (assay without detergent) | AID 485341, 2010 | AmpC nitrocefin hydrolysis, absorbance 480 nm, 0.0001% Triton | Potency, µM (top dose mostly 57.1 µM), without a hit: top-dose activity change, negative = inhibition, hits mostly inhibitors | 330,000 tested, 0.52% active | P00811;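 also: potency is read from the fitted curve at half-maximal effect; plate controls were no compound for no effect and no enzyme for full effect; nearly all actives have a fitted effect of over 20% in size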
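20 mM phosphate pH 7.0 + 0.01% (detergent screen) or 0.0001% Triton X-100; 5.3 nM AmpC reagent; cpd preinc 15 min RT; nitrocefin (800 uM stock) to start; A480 q20 s × 4 min; Activity was normalised to no-enzyme and no-compound control wells.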
* hit, by the source's call; ? = inconclusive; · = not tested or not shown; + = active, no number; [ ] = another dose, or the depositor's remark. Only a selection was taken, and hits are over-represented in it overall. Unless noted, calls follow the shape of the dose curve; as a rule, active = well fitted curve in the direction sought with a large enough effect; inconclusive = small, poorly fitted or top-dose-only effect, or another doubt; inactive = no such curve, though single readings can be large; an effect the other way counts as inactive or inconclusive.

SMILES	AmpC detergent	Shiga inhibitor	CHX counter	NS1 inh	AmpC no deterg
CC(=O)Nc1ccc(SCCCC(=O)c2ccccc2)cc1	-8.6%	72.1*	29.3*	-40.3%	22.7%
O=C(Nc1ccc(NC(=O)c2ccco2)cc1)c1ccco1	1.1%	-14.2	-6.4	2.0%	-7.8%
Cc1ccc(O)c(N=Nc2nccs2)c1	-9.6%	·	·	·	-17.0%
O=C(O)c1cc(-c2ccc(-c3c(-c4ccc5c(c4)OCO5)noc3-c3ccsc3)cc2)nc2ccccc12	-13.8%	60.6*	35.9*	-2.8%	-49.2%
O=C(N/N=C\c1cn(-c2ccccc2)nc1-c1ccccc1)c1ccc(Br)o1	0.8%	79.8*	14.4*	18.7%	-11.5%
Cc1cc(C)c(C(=O)NC2CCCc3c2cnn3-c2ccc(C)c(C)c2)c(=O)[nH]1 (stereo not given)	-9.1%	25.5	27.0*	-4.4%	85.5%
Nc1nc(SCCc2ccccc2)c2[nH]cnc2n1	·	·	·	0.0%	·
CCC(=O)Nc1ccc(NC(=O)c2ccccn2)cn1	-5.3%	46.6*	34.7*	-3.9%	-10.6%
Clc1ccc(CNc2cc(-c3ccccc3)nc3nncn23)cc1	-4.0%	·	·	·	·
CCc1ccc2[nH]cc(S(=O)(=O)c3ccc(C)c(C)c3)c(=O)c2c1	-0.1%	-4.3	-3.6	0.8%	-57.2%
CC(C)C(=O)Nc1nnc(CCc2nnc(NC(=O)C(C)C)s2)s1	-2.8%	14.8	-4.8	-6.1%	-17.6%
COc1ccc(C2=NOC(C(=O)Nc3ccc(C(C)=O)cc3)C2)cc1OC (stereo not given)	-3.8%	74.8*	29.1*	-11.4%	25.6%
Cc1ccc(SCc2nnc(N)s2)cc1	?	0.0	10.3*	5.4%	-15.7%
CC(=O)c1cnc(-c2ccccc2Cl)s1	-3.2%	23.5	11.5	-0.8%	-8.3%
O=C(NCc1ccc(F)cc1)c1cccc(S(=O)(=O)N2CCOCC2)c1	-4.7%	·	·	·	-6.8%
COc1ccccc1NC(=S)NC(=O)/C=C/c1ccco1	-11.8%	9.3	6.9	9.1%	-52.9%
CC(C)C(=O)Nc1nnc(NC(=S)Nc2ccccc2)s1	?	68.2*	33.9*	·	-33.2%
Cc1ccc2oc(=O)c(/C=C(\O)c3ccco3)nc2c1	4.3%	13.7	17.4*	-0.3%	-20.1%
Nc1ccc(NC(=O)c2cccs2)c(Cl)c1	-14.7%	54.7*	32.3*	-4.6%	-18.0%
COc1cccc2c1C(=O)c1c(O)c3c(c(O)c1C2=O)C[C@](O)(/C(C)=N\O)C[C@@H]3O[C@H]1C[C@H](N)[C@@H](O)[C@H](C)O1	·	·	·	2.6%	·
CC(=O)NC(CCS(C)(=O)=O)C(=O)Nc1ccccc1 (stereo not given)	?	6.5	0.4	-2.3%	5.01µM*
Cc1cccc(NC(=O)c2sc3nc4n(c(=O)c3c2C)N=C(c2ccc(F)cc2)CS4)c1C	-4.2%	·	·	·	·
Cc1cccc(C(=O)CC(=O)c2cc(Cl)ccc2O)c1	-6.8%	49.9*	27.4*	-183.2%	-40.8%
c1ccc2c(c1)ccc1nnc(-c3ccc4c(c3)OCO4)n12	-10.4%	+	12.2*	-4.7%	-14.6%
Cc1ccc(NC(=O)c2cccc3cccnc23)cc1	5.8%	110.6*	35.4*	-102.7%	18.6%
SMILES	AmpC detergent	Shiga inhibitor	CHX counter	NS1 inh	AmpC no deterg
CCCCN(CCCC)c1cc(C)nc(-c2ccccc2O)n1	4.1%	-5.7	12.0	-15.2%	-5.5%
COC(=O)c1cccc(NC(=O)c2cc3sccc3n2C)c1	7.3%	109.0*	28.8*	-24.9%	-40.3%
COc1ccccc1Oc1ccc(NC(=O)c2ccccc2C)cc1	7.2%	61.7	15.2	-0.9%	-19.5%
Cc1ccccc1NC(=O)N1CCCC(c2nc(-c3ccc(F)cc3)no2)C1 (stereo not given)	?	110.3*	24.0*	-34.0%	12.5%
CCOC(=O)c1c(C)c(C(=O)Nc2ccc3c(c2)OCCO3)c(C)n1C	-9.4%	55.3*	21.6*	4.8%	-12.7%
CC(C)c1ccc(S(=O)(=O)N2CCN(C(=O)C3CCCCC3)CC2)cc1	?	-5.4	-3.4	2.4%	46.0%
Cc1cc(N)n(-c2ccc(C)c(C)c2)n1	4.3%	62.4*	27.0*	·	-8.0%
CN1c2ccccc2C(C)(C)C12C=Cc1cc(O)ccc1O2 (stereo not given)	-10.3%	54.4	20.6*	-6.3%	-44.4%
CCCCS/C(N)=N/N=C/c1ccccc1O	0.3%	53.9	32.5*	-19.4%	-19.5%
COc1ccc(NC(=S)Nc2ccc(OC)cc2OC)c(OC)c1	?	-5.9	0.8	16.0%	-9.0%
COCCn1c(CNC(=O)c2ccc(C)cc2)nc2cccnc21	4.5%	·	·	·	·
COc1cc(/C=N/Nc2ccc(F)cc2F)cc(OC)c1O	-4.9%	-27.0	13.4	-18.8%	-20.5%
CCN(CC)c1cc(C)c2cc(NC(=O)/C=C/c3cc(OC)c(OC)c(OC)c3)ccc2n1	-7.2%	·	·	·	·
Cc1ccc(C(=O)Nc2ccccc2-c2ccccc2)o1	-13.0%	18.3	5.0	-50.8%	-15.7%
COc1ccc(/C(N)=N/OC(=O)c2cccc([N+](=O)[O-])c2C)cc1OC	?	-8.3	-3.0	-0.7%	-1.7%
O=C(NCCCN1CCOCC1)c1sc2cc(F)ccc2c1Cl	-8.7%	41.9*	37.5*	-0.6%	3.8%
c1cc2c(cc1C(N1CCNCC1)N1CCNCC1)OCO2	·	·	·	-8.3%	·
COc1ccccc1S(=O)(=O)Nc1cc(C)nn1-c1ccc(C)cc1	3.6%	-5.0	-3.1	5.6%	-2.3%
O=C(O)CC1=C(Nc2ccccc2)C(=O)N(c2ccccc2)C1c1ccc(Br)cc1 (stereo not given)	-1.3%	78.5*	24.9*	16.4%	-43.2%
CC(=O)c1nnn(-c2ccc(C)cc2Cl)c1C	10.3%	·	·	·	·
COC(=O)c1c(-c2ccc(F)cc2)csc1NC(=O)C1CCCO1 (stereo not given)	2.6%	68.1	26.3*	-33.5%	74.4%
Cc1ccc(-n2ncc3c2CCCC3NC(=O)c2csnn2)cc1C (stereo not given)	?	59.7*	19.4*	-18.8%	59.5%
CCOc1cccc(C(=O)NC2=NCCS2)c1	-20.5%	72.2*	39.5*	-30.5%	-17.6%
COc1cccc(-c2cn3c(n2)sc2cc(C(=O)NC4CCCCCC4)ccc23)c1	-1.5%	·	·	·	·
COc1ccc(CN2CCn3ncc(C(=O)Nc4ccccc4)c3C2=O)cc1	10.6%	52.5*	32.4*	12.0%	-14.5%
SMILES	AmpC detergent	Shiga inhibitor	CHX counter	NS1 inh	AmpC no deterg
Cc1cc(C(F)(F)F)nn1CC(=O)N1CCOCC1	1.6%	39.8	-2.1	9.3%	-6.9%
CCCN1CCN(C(=S)Nc2ccc([N+](=O)[O-])cc2)CC1	-9.8%	1.8	-1.0	-8.5%	-22.0%
N#Cc1cc(-c2ccccc2)nn1-c1ccccc1	?	16.0	19.1	-84.2%	-25.3%
COc1ccc(C(=O)NC(=S)N2CCCc3ccccc32)cc1OC	-12.6%	15.4	20.9*	11.2%	0.1%[2.29 µM]
Oc1ccc(C=NC2CCCCC2)c(O)c1	-5.1%	-2.1	2.7	-0.1%	-19.3%
COc1cccc(/C=C2\CCc3ccccc3C2=O)c1	-1.7%	60.0*	43.5*	-57.8%	-34.7%

Compound activity: PubChem BioAssay, National Center for Advancing Translational Sciences (NCATS)
